Experimental data as given in PubChem BioAssay (NCATS).
Records with an inconclusive call do not appear. Activity calls are given as the source filed them. Unless noted, calls come from the whole dose curve; as a rule, active = well fitted curve in the direction sought with a large enough effect; inconclusive = small, poorly fitted or top-dose-only effect, or another doubt; inactive = no such curve, though single readings can be large; an effect the other way counts as inactive or inconclusive.

Legend:
[1] = P-glycoprotein substrates identified in KB-3-1 adenocarcinoma cell line, qHTS therapeutic library screen (AID 1346986); note: % is set by controls: 0 for no effect and ±100 for the full control effect; nearly all actives have a fitted effect of over 60% in size
Outline: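 Dose-response cytotoxicity, KB-3-1 vs P-gp-high KB-8-5-11, no colchicine in assay medium. Read: CellTiter-Glo at 72 h.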

[2] = P-glycoprotein substrates identified in KB-8-5-11 adenocarcinoma cell line, qHTS therapeutic library screen (AID 1346987); note: nearly all actives have a fitted effect of over 65% in size
Outline: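 In this qHTS, P-gp-rich KB-8-5-11 cells received library compounds across a concentration range. Viability was quantified by luminescence after 72 h at 37 degree C.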

[3] = Viability counterscreen for antagonist of constitutive androstane receptor (CAR) against the NCATS DSHEA and TCM libraries (AID 1794837);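 note: compound exposure lasted 24 h before viability reading; 0% is about no effect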
Outline: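 Cells: HepG2 line carrying CYP2B6 reporter and hCAR, seeded and attached 5 h. Then pin-transferred test substances plus agonist CITCO at 48 uM final; 24 h incubation; fluorogenic viability reagent, 1 h.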

[4] = Viability counterscreen for agonist of constitutive androstane receptor (CAR) against the NCATS DSHEA and TCM libraries (AID 1794838);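 note: HepG2 cells with CYP2B6 reporter and hCAR plus 0.75 µM PK11195 antagonist; 0% is about no effect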
Outline: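 Cell health was measured as CellTiter-Fluor signal in HepG2-CYP2B6-hCAR cells treated for 24 h with substances alongside the hCAR antagonist PK11195 (0.75 uM final).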

[5] = target: Nuclear receptor subfamily 1 group I member 3 (Homo sapiens) (UniProt Q14994); assay: Primary qHTS for agonist of constitutive androstane receptor (CAR) against the NCATS DSHEA and TCM libraries (AID 1794839);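 note: HepG2 cells expressing human CAR with a CYP2B6 reporter plus PK11195 antagonist; luciferase reporter luminescence read with ONE-Glo; 0% is about no effect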
Outline: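 qHTS, agonist mode: HepG2-CYP2B6-hCAR, 2,500 cells/well, 5 h attach; cpds + PK11195 0.75 µM final; 24 h, 37 °C, 5% CO2. Readouts: CellTiter-Fluor (405/540 nm), then ONE-Glo luminescence.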

[6] = HepG2 viability counterscreen (readout 2: ATP content) against the NCATS DSHEA and TCM libraries (AID 1794840); note: 0% is about no effect
Outline: (§1)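 Same wells read twice: first fluorescence from cleaved GF-AFC substrate (25 uM final, 30 min, 37C) for live-cell protease, then CellTiter-Glo luminescence after 30 min at room temperature for ATP. HepG2 cells were exposed ~24 h to substances.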

[7] = HepG2 viability counterscreen (readout 1: protease activity) against the NCATS DSHEA and TCM libraries (AID 1794841);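 note: cells exposed to compounds for about 24 h before the protease read; 0% is about no effect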
Outline: as §1

[8] = target: Cytochrome P450 2D6 (Homo sapiens) (UniProt P10635); assay: qHTS for inhibitors of CYP2D6 against the NCATS DSHEA and TCM libraries (AID 1919972); note: % is set by controls: 0 for no effect and ±100 for the full control effect
Outline: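 qHTS, concentration–response format with most substances from 19.5 nM. CYP2D6 + pro-luciferin substrate, 15 min with compound, then 1x NADPH regen, 30–45 min RT dark. Glo detection 30 min, luminescence. Quinidine control.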

[9] = target: Cytochrome P450 2C9 (Homo sapiens) (UniProt P11712); assay: qHTS for inhibitors of CYP2C9 against the NCATS DSHEA and TCM libraries (AID 1919973); note: potency is the fitted concentration of half-maximal effect
Outline: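 Substances were tested against enzyme with a pro-luciferin substrate; minus-enzyme wells served as background. After NADPH-initiated oxidation (30-45 min, RT), light was generated with P450-Glo reagent.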

[10] = KB-3-1 P-gp reporter qHTS against the NCATS DSHEA and TCM libraries (AID 1919975); note: 0% is about no effect
Outline: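 KB-3-1 parental line, 1536-well qHTS: cells seeded, ~4 h attachment, pintool compound addition, ~72 h at 37C, then CellTiter-Glo, 30 min RT, luminescence. Concentration-response format.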

[11] = target: Cytochrome P450 1A2 (Homo sapiens) (UniProt P05177); assay: qHTS for inhibitors of CYPIA2 against the NCATS DSHEA and TCM libraries (AID 1919976); note: series mostly up to about 37 µM; % is set by controls: 0 for no effect and ±100 for the full control effect
Outline: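 Luminescence read-out: pro-luciferin converted to D-luciferin by CYP1A2, detected with P450-Glo reagent after 30 min RT. Enzyme plus substrate got compounds for 15 min RT; NADPH regeneration solution (final 1x) started a 30-45 min reaction, light-protected.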

[12] = qHTS Counterscreen for compound interference against the NCATS DSHEA and TCM libraries (AID 1919978); settings: firefly luciferase detection reagent interference, luminescence;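 note: compounds preincubated with 1 µM D-luciferin or buffer before detection reagent; % of control where 0% means no effect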
Outline: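 Compounds, titrated from 19.5 nM to 39.8 uM final, were pinned onto 1 uM D-luciferin or plain 100 mM potassium phosphate. After 15 min at room temperature, luciferin detection reagent was added for 30 min before the luminescence read.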

[13] = Dual reporter qHTS for agonist of Pregnane X Receptor (hPXR) against the NCATS DSHEA and TCM libraries: Fluorescence readout (AID 1920058); note: 0% is about no effect
Outline: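 Fluorescence read-out for cell viability: CellTiter-Fluor, 1 h at 37 °C, Ex/Em 405/540 nm. This followed ~24 h treatment of hPXR-Luc HepG2 cells with substances in agonist mode.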

[14] = target: Nuclear receptor subfamily 1 group I member 2 (Homo sapiens) (UniProt O75469); assay: Dual reporter qHTS for agonist of Pregnane X Receptor (hPXR) against the NCATS DSHEA and TCM libraries: Luminescence readout (AID 1920059); note: 0% is about no effect
Outline: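 Luminescent PXR reporter read (ONE-Glo) after a CellTiter-Fluor viability read, following 24 h, 37C treatment of HepG2 cells stably carrying hPXR-Luc.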

[15] = target: Nuclear receptor subfamily 1 group I member 2 (Homo sapiens) (UniProt O75469); assay: Dual reporter qHTS for antagonist of Pregnane X Receptor (hPXR) against the NCATS DSHEA and TCM libraries: Luminescence Readout (AID 1920060);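 note: HepG2 cells carrying hPXR luciferase reporter stimulated with rifampicin at 2 µM; 0% is about no effect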
Outline: (§2)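 HepG2 hPXR-Luc, 2000 cells/well, charcoal-stripped FBS medium; 5 h attach; RIF 2 uM final; 24 h 37C/5% CO2; CellTiter-Fluor 1 h, fluor 405/540; ONE-Glo 30 min RT, lum.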

[16] = Dual reporter qHTS for antagonist of Pregnane X Receptor (hPXR) against the NCATS DSHEA and TCM libraries: Fluorescence Readout (AID 1920061); note: 0% is about no effect
Outline: as §2

[17] = Primary qHTS for inhibitors of nuclear receptor binding SET domain protein 2 (NSD2) in an isogenic RCH-ACV NSD2 p.E1099K mutant (9B) (AID 1645876); note: potency is the fitted concentration of half-maximal effect; nearly all actives have a fitted effect of over 70% in size
[18] = target: Glutathione peroxidase 1 (Homo sapiens) (UniProt P07203); assay: Primary qHTS Assay for Inhibitors of Recombinant Selenoprotein Glutathione Peroxidase 1 (GPX1) (AID 1845191); note: nearly all actives have a fitted effect of over 65% in size
Outline: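 NADPH consumption tracked by fluorescence at 340/450 nm between t=0 and t=15 min, room temperature. Final mix: 10 nM GPX1, 100 nM glutathione reductase, 1 mM GSH, 0.5 mM NADPH, 0.5 mM cumene hydroperoxide, 0.01% BSA; 30 min compound–enzyme preincubation.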

[19] = target: Phospholipid hydroperoxide glutathione peroxidase GPX4 (Homo sapiens) (UniProt P36969); assay: Primary qHTS Assay for Inhibitors of Recombinant Selenoprotein Glutathione Peroxidase 4 (GPX4) (AID 1845192); settings: outcome: dose series up to 50 µM unless noted; note: series mostly up to about 50 µM; % is set by controls: 0 for no effect and ±100 for the full control effect; nearly all actives have a fitted effect of over 65% in size
Outline: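 NADPH consumption followed by fluorescence at 340/450 nm, t=0 and after 15 min at room temperature. Reaction started with cumene hydroperoxide (0.5 mM final) after 30 min compound–GPX4 preincubation; final 200 nM GPX4, 100 nM GR, 1 mM GSH, 0.5 mM NADPH.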

[20] = qHTS drug screen for cell cycle checkpoint inhibitors in PARPi-resistant BRCA-mutant ovarian cancer cell lines. (AID 1963452; calls by dose curve); settings: PEO1/OlaR viability, CellTiter-Glo luminescence, 96 h, stronger effect = lower value
Outline: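 PEO1, PEO4 and PEO1/OlaR ovarian cancer cells, 600 per well, exposed 96 h at 37C to a dilution series. Viability read by CellTiter-Glo luminescence, normalized to DMSO and empty wells; activity summarized as Z-AUC.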

Nuclear receptor subfamily 1 group I member 2 (Homo sapiens), sequence (O75469 whole entry, looked up): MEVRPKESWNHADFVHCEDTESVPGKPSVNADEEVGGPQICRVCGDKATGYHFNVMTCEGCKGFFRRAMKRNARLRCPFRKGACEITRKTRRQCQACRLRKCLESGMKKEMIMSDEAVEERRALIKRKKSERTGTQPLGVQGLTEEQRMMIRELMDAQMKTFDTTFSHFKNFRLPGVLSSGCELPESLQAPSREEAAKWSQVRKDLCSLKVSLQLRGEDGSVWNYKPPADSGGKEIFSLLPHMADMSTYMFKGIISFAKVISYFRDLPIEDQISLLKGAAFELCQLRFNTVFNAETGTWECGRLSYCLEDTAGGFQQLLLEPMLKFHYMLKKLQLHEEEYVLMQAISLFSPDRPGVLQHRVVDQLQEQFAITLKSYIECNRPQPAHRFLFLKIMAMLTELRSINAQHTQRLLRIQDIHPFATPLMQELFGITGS
Nuclear receptor subfamily 1 group I member 3 (Homo sapiens), sequence (Q14994 whole entry, looked up): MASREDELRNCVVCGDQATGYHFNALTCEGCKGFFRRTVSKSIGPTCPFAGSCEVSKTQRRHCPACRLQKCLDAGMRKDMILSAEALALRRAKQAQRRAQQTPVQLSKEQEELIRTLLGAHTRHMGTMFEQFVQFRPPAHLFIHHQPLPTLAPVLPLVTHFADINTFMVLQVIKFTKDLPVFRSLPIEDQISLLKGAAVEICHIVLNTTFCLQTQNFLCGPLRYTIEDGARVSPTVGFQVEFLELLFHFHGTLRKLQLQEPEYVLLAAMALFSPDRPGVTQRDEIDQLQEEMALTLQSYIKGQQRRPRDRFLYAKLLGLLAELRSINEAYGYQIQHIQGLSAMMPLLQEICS
Phospholipid hydroperoxide glutathione peroxidase GPX4 (Homo sapiens), sequence (P36969 whole entry, looked up): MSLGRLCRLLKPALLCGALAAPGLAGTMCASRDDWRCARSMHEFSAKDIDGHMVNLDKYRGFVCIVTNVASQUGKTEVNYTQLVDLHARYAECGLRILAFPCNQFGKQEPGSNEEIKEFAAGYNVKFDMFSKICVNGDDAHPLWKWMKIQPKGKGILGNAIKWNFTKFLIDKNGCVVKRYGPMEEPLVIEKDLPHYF
Glutathione peroxidase 1 (Homo sapiens), sequence (P07203 whole entry, looked up): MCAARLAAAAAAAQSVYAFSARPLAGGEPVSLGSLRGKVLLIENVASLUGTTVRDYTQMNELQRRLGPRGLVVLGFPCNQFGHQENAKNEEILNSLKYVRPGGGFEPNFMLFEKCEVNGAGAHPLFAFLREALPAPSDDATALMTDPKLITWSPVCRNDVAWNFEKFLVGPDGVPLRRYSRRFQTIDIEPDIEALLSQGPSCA
Cytochrome P450 2C9 (Homo sapiens), sequence (P11712 whole entry, looked up): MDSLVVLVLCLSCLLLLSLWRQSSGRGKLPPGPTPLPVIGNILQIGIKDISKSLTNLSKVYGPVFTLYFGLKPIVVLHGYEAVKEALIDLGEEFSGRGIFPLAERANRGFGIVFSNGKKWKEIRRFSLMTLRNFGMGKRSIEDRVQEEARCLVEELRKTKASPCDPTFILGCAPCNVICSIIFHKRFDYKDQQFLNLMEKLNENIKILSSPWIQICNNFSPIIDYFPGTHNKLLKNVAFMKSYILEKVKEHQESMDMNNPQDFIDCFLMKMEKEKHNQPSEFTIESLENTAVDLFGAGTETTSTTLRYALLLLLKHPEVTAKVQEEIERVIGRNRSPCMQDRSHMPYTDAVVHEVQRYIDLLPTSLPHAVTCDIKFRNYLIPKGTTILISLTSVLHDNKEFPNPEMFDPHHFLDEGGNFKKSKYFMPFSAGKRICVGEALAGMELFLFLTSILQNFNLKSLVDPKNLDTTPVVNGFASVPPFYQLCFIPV
Cytochrome P450 1A2 (Homo sapiens), sequence (P05177 whole entry, looked up): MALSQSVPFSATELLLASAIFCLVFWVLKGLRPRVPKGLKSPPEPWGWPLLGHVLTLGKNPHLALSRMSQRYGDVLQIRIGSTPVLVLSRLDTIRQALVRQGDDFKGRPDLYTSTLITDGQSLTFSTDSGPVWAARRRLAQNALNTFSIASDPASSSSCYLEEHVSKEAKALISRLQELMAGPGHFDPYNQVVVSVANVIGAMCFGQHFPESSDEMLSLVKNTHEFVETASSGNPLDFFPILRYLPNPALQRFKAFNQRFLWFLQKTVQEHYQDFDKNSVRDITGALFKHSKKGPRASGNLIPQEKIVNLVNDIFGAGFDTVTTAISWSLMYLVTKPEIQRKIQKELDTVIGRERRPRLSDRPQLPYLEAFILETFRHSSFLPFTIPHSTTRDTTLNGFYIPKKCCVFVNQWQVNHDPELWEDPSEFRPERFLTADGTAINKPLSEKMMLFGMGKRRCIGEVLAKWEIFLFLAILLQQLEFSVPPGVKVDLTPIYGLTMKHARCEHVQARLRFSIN
Cytochrome P450 2D6 (Homo sapiens), sequence (P10635 whole entry, looked up): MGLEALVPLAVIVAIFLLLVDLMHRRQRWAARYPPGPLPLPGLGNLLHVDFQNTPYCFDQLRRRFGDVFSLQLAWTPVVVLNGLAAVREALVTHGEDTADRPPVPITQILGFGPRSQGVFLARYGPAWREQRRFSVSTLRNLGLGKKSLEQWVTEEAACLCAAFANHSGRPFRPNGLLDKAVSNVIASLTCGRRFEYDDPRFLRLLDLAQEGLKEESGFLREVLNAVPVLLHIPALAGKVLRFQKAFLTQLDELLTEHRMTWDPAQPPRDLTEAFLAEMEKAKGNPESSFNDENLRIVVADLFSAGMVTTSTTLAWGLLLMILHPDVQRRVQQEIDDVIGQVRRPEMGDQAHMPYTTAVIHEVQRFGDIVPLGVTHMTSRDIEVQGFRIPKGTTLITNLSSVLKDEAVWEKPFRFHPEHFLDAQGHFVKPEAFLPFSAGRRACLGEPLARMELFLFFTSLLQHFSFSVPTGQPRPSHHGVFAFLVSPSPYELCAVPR

O=C(O[C@@H]1Cc2c(O)cc(O)cc2O[C@H]1c1cc(O)c(O)c(O)c1)c1cc(O)c(O)c(O)c1
active: Potency [9] 12.6 µM
inactive: Potency [1] | Potency [2] | outcome [3] | outcome [4] | outcome [5] | outcome [6] | outcome [7] | outcome [8] | outcome [10] | outcome [11] | max response [12] -4.04% | outcome [13] | outcome [14] | outcome [15] | outcome [16]

Cc1c[nH]c(/C=C2\C(=O)Nc3ccccc32)c1CCC(=O)O
active: Potency [17] 14.8 µM
1.05: Z-AUC ([20]; measured here: PEO1 parental Z-AUC)
inactive: Potency [1] | Potency [2] | Potency [18] | Potency [19] | Z-AUC [20] 1.24
1.31: Z-AUC ([20]; measured here: PEO4 Z-AUC)
